In all, about 5,500 compounds went through this assay and about 2,000 (36%) were called active. About 18% were inconclusive and are not listed. Rule as the data show it: active = normalized growth mostly below about 0.91 (no sharp cut-off); inconclusive = no clear call, values can overlap the other calls; inactive = mostly above about 0.92. This is one part of the list.
Test: chemical genetic growth profiling, strain panel (AID 1159580);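 also: tested at 20 µM; growth read once vehicle control cultures reached saturation at 30 °C; 1 = growth at the plate median or of vehicle wells; lower values mean less growth of the strain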
Conditions: growth OD

Measured: normalized growth

C=C1C(C)C2C(Cc3ccccc3)NC(=O)C23OC(=O)/C=C/C(O)CCCC(C)C/C=C/C3C1O (stereo unspecified)
inactive: S. cerevisiae deletion strains, locus YAL013W, strain DEP1, hits give low values 1.01 | S. cerevisiae deletion strains, locus YBR021W, strain FUR4, hits give low values 1.01 | S. cerevisiae deletion strains, locus YBR229C, strain ROT2, hits give low values 1 | S. cerevisiae deletion strains, locus YCL029C, strain bik1, hits give low values 0.997 | S. cerevisiae deletion strains, locus YDL035C, strain GPR1, hits give low values 1.02 | S. cerevisiae deletion strains, locus YDL074C, strain BRE1, hits give low values 1.04 | S. cerevisiae deletion strains, locus YDL101C, strain DUN1, hits give low values 1.01 | S. cerevisiae deletion strains, locus YDL134C, strain PPH21, hits give low values 1.01 | S. cerevisiae deletion strains, locus YDL185W, strain tfp1, hits give low values 1 | S. cerevisiae deletion strains, locus YDL192W, strain arf1, hits give low values 1 | S. cerevisiae deletion strains, locus YDR101C, strain arx1, hits give low values 0.995 | S. cerevisiae deletion strains, locus YDR150W, strain NUM1, hits give low values 1.01 | S. cerevisiae deletion strains, locus YDR162C, strain NBP2, hits give low values 0.998 | S. cerevisiae deletion strains, locus YDR318W, strain mcm21, hits give low values 1 | S. cerevisiae deletion strains, locus YDR388W, hits give low values 1 | S. cerevisiae deletion strains, locus YDR502C, strain sam2, hits give low values 0.996 | S. cerevisiae deletion strains, locus YEL061C, strain CIN8, hits give low values 1 | S. cerevisiae deletion strains, locus YER110C, hits give low values 0.997 | S. cerevisiae deletion strains, locus YER155C, strain BEM2, hits give low values 0.993 | S. cerevisiae deletion strains, locus YER167W, strain BCK2, hits give low values 1.01 | S. cerevisiae deletion strains, locus YGL078C, strain dbp3, hits give low values 1 | S. cerevisiae deletion strains, locus YGL086W, strain mad1, hits give low values 0.988 | S. cerevisiae deletion strains, locus YGL248W, strain PDE1, hits give low values 0.997 | S. cerevisiae deletion strains, locus YGR078C, strain PAC10, hits give low values 1.02 | S. cerevisiae deletion strains, locus YGR135W, strain pre9, hits give low values 0.999 | S. cerevisiae deletion strains, locus YGR229C, strain SMI1, hits give low values 1.03 | S. cerevisiae deletion strains, locus YGR252W, strain gcn5, hits give low values 1 | S. cerevisiae deletion strains, locus YHR030C, strain SLT2, hits give low values 1 | S. cerevisiae deletion strains, locus YHR079C, strain IRE1 (second series), hits give low values 0.987 | S. cerevisiae deletion strains, locus YHR094C, strain hxt1, hits give low values 1.01 | S. cerevisiae deletion strains, locus YHR129C, strain ARP1, hits give low values 0.998 | S. cerevisiae deletion strains, locus YHR200W, strain rpn10, hits give low values 1 | S. cerevisiae deletion strains, locus YIL066C, strain RNR3, hits give low values 1.02 | S. cerevisiae deletion strains, locus YIL073C, strain SPO22, hits give low values 1.06 | S. cerevisiae deletion strains, locus YIL125W, strain kgd1, hits give low values 0.984 | S. cerevisiae deletion strains, locus YIR030C, strain dcg1, hits give low values 0.998 | S. cerevisiae deletion strains, locus YJL095W, strain BCK1, hits give low values 1 | S. cerevisiae deletion strains, locus YJL134W, strain LCB3, hits give low values 1 | S. cerevisiae deletion strains, locus YJL168C, strain set2, hits give low values 0.998 | S. cerevisiae deletion strains, locus YJL187C, strain SWE1 (second series), hits give low values 1.01 | S. cerevisiae deletion strains, locus YJR043C, strain POL32, hits give low values 1.01 | S. cerevisiae deletion strains, locus YJR075W, strain HOC1, hits give low values 0.996 | S. cerevisiae deletion strains, locus YKL009W, strain mrt4, hits give low values 1.01 | S. cerevisiae deletion strains, locus YKL068W, hits give low values 1 | S. cerevisiae deletion strains, locus YKL085W, strain MDH1 (second series), hits give low values 0.999 | S. cerevisiae deletion strains, locus YKL085W, strain MDH1, hits give low values 0.999 | S. cerevisiae deletion strains, locus YKL190W, strain CNB1, hits give low values 1.01 | S. cerevisiae deletion strains, locus YKR001C, strain vps1, hits give low values 0.994 | S. cerevisiae deletion strains, locus YLR039C, strain RIC1, hits give low values 1.01 | S. cerevisiae deletion strains, locus YLR058C, strain SHM2, hits give low values 1 | S. cerevisiae deletion strains, locus YLR102C, strain apc9, hits give low values 1.01 | S. cerevisiae deletion strains, locus YLR262C, strain YPT6, hits give low values 1.02 | S. cerevisiae deletion strains, locus YLR268W, strain sec22, hits give low values 1 | S. cerevisiae deletion strains, locus YLR330W, strain CHS5, hits give low values 1.01 | S. cerevisiae deletion strains, locus YLR342W, strain FKS1 (second series), hits give low values 1.02 | S. cerevisiae deletion strains, locus YLR371W, strain rom2, hits give low values 1.01 | S. cerevisiae deletion strains, locus YLR418C, strain cdc73, hits give low values 0.995 | S. cerevisiae deletion strains, locus YML016C, strain PPZ1, hits give low values 1 | S. cerevisiae deletion strains, locus YML032C, strain rad52, hits give low values 1 | S. cerevisiae deletion strains, locus YML124C, strain tub3, hits give low values 0.997 | S. cerevisiae deletion strains, locus YMR078C, strain ctf18, hits give low values 0.992 | S. cerevisiae deletion strains, locus YMR223W, strain ubp8, hits give low values 1 | S. cerevisiae deletion strains, locus YMR263W, strain SAP30, hits give low values 1.01 | S. cerevisiae deletion strains, locus YMR307W, strain GAS1, hits give low values 1.02 | S. cerevisiae deletion strains, locus YNL067W, strain RPL9B, hits give low values 1.01 | S. cerevisiae deletion strains, locus YNL128W, strain TEP1, hits give low values 1.01 | S. cerevisiae deletion strains, locus YNL153C, strain GIM3, hits give low values 1.02 | S. cerevisiae deletion strains, locus YNL233W, strain BNI4, hits give low values 0.994 | S. cerevisiae deletion strains, locus YNL250W, strain rad50, hits give low values 1 | S. cerevisiae deletion strains, locus YNL271C, strain bni1, hits give low values 0.998 | S. cerevisiae deletion strains, locus YNL298W, strain CLA4, hits give low values 0.995 | S. cerevisiae deletion strains, locus YNL307C, strain MCK1, hits give low values 1.01 | S. cerevisiae deletion strains, locus YNL322C, strain KRE1, hits give low values 1.01 | S. cerevisiae deletion strains, locus YNR052C, strain pop2, hits give low values 1.01 | S. cerevisiae deletion strains, locus YOL006C, strain TOP1, hits give low values 1.03 | S. cerevisiae deletion strains, locus YOL012C, strain htz1 0.948 | S. cerevisiae deletion strains, locus YOL147C, strain pex11, hits give low values 0.997 | S. cerevisiae deletion strains, locus YOR061W, strain CKA2, hits give low values 1 | S. cerevisiae deletion strains, locus YOR069W, strain VPS5, hits give low values 1 | S. cerevisiae deletion strains, locus YOR136W, strain idh2, hits give low values 0.999 | S. cerevisiae deletion strains, locus YOR144C, strain elg1, hits give low values 1 | S. cerevisiae deletion strains, locus YOR184W, strain ser1, hits give low values 1.03 | S. cerevisiae deletion strains, locus YOR316C, strain cot1, hits give low values 1 | S. cerevisiae deletion strains, locus YPL055C, strain LGE1, hits give low values 1.03 | S. cerevisiae deletion strains, locus YPL241C, strain CIN2, hits give low values 1.01 | S. cerevisiae deletion strains, locus YPR119W, strain clb2, hits give low values 0.999 | S. cerevisiae deletion strains, locus YPR141C, strain kar3, hits give low values 1 | S. cerevisiae deletion strains, locus YPR163C, strain tif3, hits give low values 1 | S. cerevisiae deletion strains, locus YPR167C, strain met16, hits give low values 0.999 | S. cerevisiae deletion strains, strain wtn01, hits give low values 0.995 | S. cerevisiae strains, strain wild type, hits give low values 1.01

— PubChem BioAssay AID1159580 (chemical genetic matrix, 2015)
